Assay [1] is described as follows: qHTS assay for small molecules that induce genotoxicity in human embryonic kidney cells expressing luciferase-tagged ATAD5 (AID 651632). Also: nearly all actives have a fitted effect of over 15% in size. Also: potency is read from the fitted curve at half-maximal effect. The procedure, abridged: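 Reporter cells (HEK293T) express luciferase-tagged ATAD5, a protein that accumulates after DNA damage. Treat 16 hr at 37C/5% CO2, add Amplite, wait 30 min at RT, and read luminescence.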
For orientation: In qHTS, concentration-response curves come from the screen itself.

The nature of assay [2]: qHTS assay for small molecule agonists of the p53 signaling pathway - cell viability (AID 651633; calls by dose curve; also: nearly all actives have a fitted effect of over 30% in size; also: potency is read from the fitted curve at half-maximal effect). The procedure, abridged: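 p53RE-bla cells, seeded at 4,000 per well and rested 5 h at 37 C/5% CO2, received compounds in DMSO for 16 h at 37 C. CellTiter-Glo was then added, and luminescence was read after 30 min at room temperature to gauge cytotoxicity.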
Assay [3] can be described thus: qHTS assay for small molecules that induce genotoxicity in human embryonic kidney cells expressing luciferase-tagged ATAD5 - cell viability (AID 651634; calls by dose curve; also: nearly all actives have a fitted effect of over 25% in size). The procedure, abridged:
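Seeding of 2,000 HEK293T ATAD5-luciferase cells per well preceded pin-tool compound transfer. Plates sat 15.5 hr at 37C under 5% CO2, then fluorescence was read after 30 min with CellTiter-Fluor.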

Assay [4] is described as follows: qHTS assay for small molecule disruptors of the mitochondrial membrane potential - cell viability (AID 720634; calls by dose curve;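 also: human HepG2 liver cancer cells; series mostly up to about 83 µM; nearly all actives have a fitted effect of over 20% in size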). In short, it runs like this:
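Measuring cytotoxicity alongside mitochondrial potential, the screen quantified ATP by luminescence in HepG2 cells after 1 hr compound incubation and a 30 min room-temperature CellTiter-Glo step.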

Assay [5] can be described thus: qHTS assay for small molecule disruptors of the mitochondrial membrane potential (AID 720635). Also: potency is read from the fitted curve at half-maximal effect. The procedure, abridged:
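HepG2 cells (2,000/well) attached overnight at 37C, then took compound for 1 hr at 37C, 5% CO2. Mito-MPS dye was added for 30 min; fluorescence was read at 490/535 nm (monomers) and 540/590 nm (aggregates).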

Assay [6] is described as follows: qHTS assay to test for compound auto fluorescence at 590 nm (red) in HepG2 cells (AID 720674). In short, it runs like this: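 Rose Bengal sodium served as the red fluorophore standard. HepG2 monolayers (overnight attachment, MEM with 10% FBS) were exposed to test compounds for 1 hr at 37 C and read at Ex 540/Em 590 nm.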
The nature of assay [7]: qHTS assay to test for compound auto fluorescence at 535 nm (green) in HepG2 cells (AID 720675).
The nature of assay [8]: qHTS assay to test for compound auto fluorescence at 460 nm (blue) in HEK293 cells (AID 720678). The procedure, abridged: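 Intrinsic compound fluorescence is recorded in live HEK293 cultures after overnight incubation at 37C, 5% CO2, using excitation 405 nm and emission 460 nm. Values are referenced to triamterene.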
Assay [9] in a line: qHTS assay to test for compound auto fluorescence at 590 nm (red) in HEK293 cells (AID 720679). The procedure, abridged:
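Red autofluorescence, HEK293 cells: 2,000 cells/well; attach 4-5 hr 37C; add 23 nL cpd or DMSO; incubate o/n 37C 5% CO2; read Ex540/Em590; Rose Bengal sodium reference.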

Assay [10] can be described thus: qHTS assay to test for compound auto fluorescence at 535 nm (green) in HEK293 cells (AID 720680).
Assay [11] in a line: qHTS assay to test for compound auto fluorescence at 460 nm (blue) in HEK293 cell free culture (AID 720681). In short, it runs like this:
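Test compounds were pinned into cell-free culture medium (DMEM with 10% FBS) and fluorescence was read directly at Ex/Em 405/460 nm. Signals were expressed as fluorescence equivalents of triamterene, with DMSO vehicle as control.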

The nature of assay [12]: qHTS assay to test for compound auto fluorescence at 535 nm (green) in HEK293 cell free culture (AID 720682). In short, it runs like this: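 Read-out: 485/535 nm fluorescence intensity, calibrated against fluorescein. Medium only (DMEM + 10% FBS, no cells); test compound or DMSO vehicle added by pintool before plate reading.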
Assay [13] is described as follows: qHTS assay to test for compound auto fluorescence at 590 nm (red) in HEK293 cell free culture (AID 720683). The procedure, abridged: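 Tox21 10K library compounds were pinned into cell-free DMEM with 10% FBS and fluorescence was read at excitation 540 nm. Activity is expressed as Rose Bengal sodium equivalency.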
Assay [14] is described as follows: qHTS assay to test for compound auto fluorescence at 590 nm (red) in HepG2 cell free culture (AID 720684). The procedure, abridged:
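Red fluorescence (540 nm excitation, 590 nm emission) was measured after compound transfer into cell-free MEM supplemented with 10% FBS. Values are equivalencies against Rose Bengal sodium.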

The nature of assay [15]: qHTS assay to test for compound auto fluorescence at 535 nm (green) in HepG2 cell free culture (AID 720686).
Assay [16] in a line: qHTS assay to test for compound auto fluorescence at 460 nm (blue) in HepG2 cells (AID 720687). In short, it runs like this: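 Cells (2,000/well in MEM with 10% FBS) attached overnight at 37 C, then were exposed to compound or DMSO for 1 hr at 37 C, 5% CO2. Fluorescence read at Ex/Em 405/460 nm, expressed as triamterene-equivalent signal.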
Assay [17] addresses Glucocorticoid receptor (Homo sapiens) (UniProt P04150). Briefly: qHTS assay to identify small molecule agonists of the glucocorticoid receptor (GR) signaling pathway (AID 720691; active = well fitted activation curve with a large enough effect in the signal ratio in the repeat runs, not every such curve was filed as active; the % refers to the signal ratio). In short, it runs like this:
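Reporter read-out: fluorescence intensity following 2 h room-temperature LiveBLAzer B/G FRET substrate loading. Prior step: GR-bla HeLa cells held 4 h, then treated 18 h at 37 C.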

For assay [18] the target is unchanged. The experiment in a line: qHTS assay to identify small molecule antagonists of the glucocorticoid receptor (GR) signaling pathway (AID 720692; active = well fitted inhibition curve with a large enough effect in the signal ratio in the repeat runs, not every such curve was filed as active; the % refers to the signal ratio). In short, it runs like this: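 Dexamethasone (5 nM final) stimulated a stably integrated GRE-beta-lactamase reporter in HeLa cells during 18 h co-incubation with compounds; signal was quantified as fluorescence intensity of B/G FRET substrate after 2 h.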

Assay [19] can be described thus: qHTS assay to test for compound auto fluorescence at 460 nm (blue) in HepG2 cell free culture (AID 720685). In short, it runs like this: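 Compound (23 nL) or DMSO pinned into cell-free MEM with 10% FBS; blue fluorescence read at 405/460 nm excitation/emission, expressed as auto-fluorescence equivalency to triamterene.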

A number with no mark means an inactive call. Results filed as inconclusive are left out. Active and inactive are the calls of the source. Unless noted, calls follow the shape of the dose curve; as a rule, active = well fitted curve in the direction sought with a large enough effect in the repeat runs; inconclusive = weak or mixed curves; inactive = no such curve, though single readings can be large; an effect the other way counts as inactive or inconclusive.

Experimental findings from PubChem BioAssay (Tox21) are described below.

Chain of Glucocorticoid receptor (Homo sapiens) (P04150 whole entry, looked up): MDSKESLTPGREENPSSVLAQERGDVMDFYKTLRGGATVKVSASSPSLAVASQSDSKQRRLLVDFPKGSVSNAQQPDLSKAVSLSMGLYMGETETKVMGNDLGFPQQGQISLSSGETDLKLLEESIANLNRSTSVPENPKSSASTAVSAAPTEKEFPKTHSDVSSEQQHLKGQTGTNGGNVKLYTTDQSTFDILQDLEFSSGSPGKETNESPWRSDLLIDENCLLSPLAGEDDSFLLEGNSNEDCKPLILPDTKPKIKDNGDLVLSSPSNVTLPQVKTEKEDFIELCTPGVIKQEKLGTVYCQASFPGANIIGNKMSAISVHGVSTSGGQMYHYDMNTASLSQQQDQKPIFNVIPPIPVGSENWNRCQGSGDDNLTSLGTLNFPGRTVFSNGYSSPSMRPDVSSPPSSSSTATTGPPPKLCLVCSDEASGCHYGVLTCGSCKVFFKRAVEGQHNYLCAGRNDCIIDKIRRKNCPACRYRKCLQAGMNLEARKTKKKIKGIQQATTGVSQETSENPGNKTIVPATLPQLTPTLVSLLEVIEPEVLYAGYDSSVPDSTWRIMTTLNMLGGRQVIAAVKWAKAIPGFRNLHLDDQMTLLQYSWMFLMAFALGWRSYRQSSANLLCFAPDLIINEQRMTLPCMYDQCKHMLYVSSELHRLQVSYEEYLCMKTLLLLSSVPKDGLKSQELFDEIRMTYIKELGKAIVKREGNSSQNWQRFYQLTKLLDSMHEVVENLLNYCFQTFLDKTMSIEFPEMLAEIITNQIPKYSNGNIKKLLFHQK

As for `CCN(CC)CCOc1ccc2c(c1)C(=O)c1cc(OCCN(CC)CC)ccc1-2`, the Potency entry in assay [1], in assay [2], in assay [3], in assay [4], in assay [5] and in assay [8] was “inactive” throughout. Moreover, the Potency result in [11], in assay [16] and in assay [17] was “inactive” throughout. Besides, the compound was classed as inactive in assay [6], in assay [7], in assay [9], in assay [10], in assay [12] and in [13]. Besides, the call in assay [14] and in assay [15] was inactive.

For `O=C(NN1CCCC1)NS(=O)(=O)c1ccc(Cl)cc1`, the Potency entry in [1], in [2], in assay [3], in assay [4], in assay [5] and in assay [8] was “inactive” in each case. Moreover, the Potency entry in [11] and in assay [18] was “inactive” in each case. In addition, the outcome in [6], in assay [7], in [10], in assay [12], in assay [14] and in assay [15] was inactive.

`O=C(NS(=O)(=O)/C=C/c1cccs1)c1ccc(F)cc1Br`: the Potency is 1.37 µM (active) in [1] and 61.1 µM (active) in assay [5]. The Potency result in [2], in [3], in assay [4], in [11] and in assay [19] was “inactive” each time. Besides, the call in assay [6], in [7], in [9], in assay [10], in [12] and in assay [13] was inactive. Besides, the call in [14] and in [15] was inactive.

Regarding `CCCCCC(CO)CCC` (stereo not drawn), the Potency entry in [1], in [2], in [3], in [4], in [5] and in assay [8] was “inactive” throughout. In addition, the Potency entry in [11], in assay [19] and in assay [16] was “inactive” each time. For the same compound, the outcome in [6], in assay [7], in assay [9], in assay [10], in assay [13] and in assay [14] was inactive. Besides, the call in [15] was inactive.

For `CCOc1nc2cccc(C(=O)O)c2n1Cc1ccc(-c2ccccc2-c2nn[nH]n2)cc1`, the Potency result in assay [1], in assay [3], in [4], in assay [8], in [11] and in assay [19] was “inactive” each time. Also, the Potency entry in [16] is “inactive”. Besides, the Potency is 29.8 µM (active) in assay [2] and 8.41 µM (active) in assay [5]. Also, the compound was classed as inactive in assay [6], in [7], in assay [9], in assay [10], in assay [12] and in [13]. Besides, the call in assay [14] and in assay [15] was inactive.

For `CC(C)c1ccc2c(C(C)C)cc(C(C)C)c(S(=O)(=O)O)c2c1`, the Potency entry in [1], in assay [2], in assay [3], in assay [4], in assay [5] and in assay [8] was “inactive” throughout. Besides, the Potency entry in [11], in assay [19], in assay [16] and in assay [17] was “inactive” in each case. The compound was classed as inactive in [6], in [7], in [9], in assay [10], in assay [12] and in assay [13]. Besides, the result in assay [14] and in [15] was inactive.

Take `NC1CCN(c2nc3c(cc2F)c(=O)c(C(=O)O)cn3-c2ccc(F)cc2F)C1` (stereo not drawn): the Potency result in assay [1], in assay [2], in assay [3], in assay [4], in assay [5] and in [11] was “inactive” in each case. Moreover, the Potency entry in [19] and in [16] was “inactive” each time. Moreover, the outcome in assay [6], in assay [7], in assay [9], in assay [10], in assay [12] and in assay [13] was inactive. The result in assay [14] and in [15] was inactive.
